# Results filed as inconclusive are left out. Unmarked numbers belong to inactive results. Unless noted, calls follow the shape of the full dose curve.
# Test system: not listed separately
# Experiment: qHTS assay to identify small molecule agonists of the estrogen related receptor signaling pathway with the pleiotropic PPARgamma coactivator (PGC) from Tox21 10K library (AID 1224842; active = well fitted activation curve with a large enough effect in the repeat runs; also: nearly all actives have a fitted effect of over 15% in size)
# Settings: PGC/ERR reporter cell line, luciferase ONE-Glo, 18 h; series mostly up to 92.4 µM; activation: at the top concentration
# In short: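 PGC/ERR reporter cells (NTP line) were seeded 2,000 per well, rested 6 h at 37 C/5% CO2, then pin-dosed with compounds in DMSO for 18 h at 37 C; luciferase read by One-Glo luminescence after 30 min at room temperature.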
# % is scaled to controls: 0 for no effect and ±100 for the full control effect.
row,Structure (SMILES),activation
1,CC1(C)OC[C@@H](COC(=O)CCc2ccc(OC[C@@H](O)CNCCNC(=O)N3CCOCC3)cc2)O1,0.0857% [at 42.5 µM]
2,COCCOC[C@H](CC1(C(=O)NC2CCC(C(=O)O)CC2)CCCC1)C(=O)Oc1ccc2c(c1)CCC2 (some centres undefined),0.205%
3,CN(C)CCCCCCN(C)C,1.04%
4,CCCO[Si](OCCC)(OCCC)OCCC,-0.0298%
5,COc1ccccc1OCC1CNC(=O)O1 (centres undefined),-8.34% [at 42.5 µM]
6,CCOC(=O)c1ccccc1,0.126%
7,COc1cc2c(cc1OC)-c1cc3ccc(OC)c(OC)c3c[n+]1CC2,-18.2%
8,CCOc1ccccc1OCC,-3.96%
9,Cc1ccnc(NS(=O)(=O)c2ccc(N)cc2)n1,0.15% [at 42.5 µM]
10,COC(=O)C1=C(C)NC(C)=C(C(=O)OC(C)C)C1c1cccc2nonc12 (centres undefined),-5.91% [at 42.5 µM]
11,CCCCCCCCCC[N+](C)(C)[O-],-1.52%
12,COc1cc(C)nc(-n2nc(C)cc2OC)n1,-0.0368% [at 42.5 µM]
13,O=Cc1cccc(Br)c1,3.23%

# Molecular target: Thyrotropin receptor (Homo sapiens) (UniProt P16473)
# Experiment: qHTS assay to identify small molecule agonists of the thyroid stimulating hormone receptor (TSHR) signaling pathway (AID 1224843); also: nearly all actives have a fitted effect of over 45% in size
# Settings: TSHR-HEK293 cells, cAMP HTRF, agonist mode, 30 min; series mostly up to 92.4 µM; activation: at the top concentration
# In short: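 Compounds are titrated over 15 concentrations, in triplicate, onto TSHR-HEK293 cells seeded at 800/well. Plates sit 30 min at room temperature before cAMP-d2 and anti-cAMP cryptate are added; signal is read after a further hour.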
# Thyrotropin receptor (Homo sapiens), sequence (P16473 whole entry, looked up): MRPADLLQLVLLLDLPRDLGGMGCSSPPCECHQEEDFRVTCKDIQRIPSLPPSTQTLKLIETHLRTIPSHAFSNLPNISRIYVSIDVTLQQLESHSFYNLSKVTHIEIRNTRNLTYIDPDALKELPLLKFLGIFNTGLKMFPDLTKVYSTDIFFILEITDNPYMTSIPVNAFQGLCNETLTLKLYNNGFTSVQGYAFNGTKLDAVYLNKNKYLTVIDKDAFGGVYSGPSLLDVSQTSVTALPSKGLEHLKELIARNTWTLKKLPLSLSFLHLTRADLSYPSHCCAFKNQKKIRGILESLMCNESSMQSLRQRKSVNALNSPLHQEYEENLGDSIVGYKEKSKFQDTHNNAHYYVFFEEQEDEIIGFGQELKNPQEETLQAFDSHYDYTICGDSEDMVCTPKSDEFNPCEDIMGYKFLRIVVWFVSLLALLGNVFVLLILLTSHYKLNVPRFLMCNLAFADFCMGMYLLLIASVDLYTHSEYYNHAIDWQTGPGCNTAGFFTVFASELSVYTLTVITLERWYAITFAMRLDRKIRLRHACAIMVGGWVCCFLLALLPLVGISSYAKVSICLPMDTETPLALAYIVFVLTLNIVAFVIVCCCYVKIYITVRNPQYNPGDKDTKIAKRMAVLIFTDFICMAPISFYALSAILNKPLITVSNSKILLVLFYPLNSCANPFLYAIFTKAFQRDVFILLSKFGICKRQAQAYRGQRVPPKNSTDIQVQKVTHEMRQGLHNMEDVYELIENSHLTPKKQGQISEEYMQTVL
row,Structure (SMILES),activation
1,CC1(C)OC[C@@H](COC(=O)CCc2ccc(OC[C@@H](O)CNCCNC(=O)N3CCOCC3)cc2)O1,0.233% [at 42.5 µM]
2,CN(C)CCN(C)CCN(C)C,-1.54%
3,CC1CCC(CO)CC1 (centres undefined),2.85%
4,c1coc(CNc2ncnc3nc[nH]c23)c1,-8.39%
5,C1CCC2(CCCCO2)OC1,-9.9%
6,CCC1C(=O)OCC1Cc1cncn1C (centres undefined),-0.32% [at 42.5 µM]
7,CN(C)CCCCCCN(C)C,5.63%
8,CCCO[Si](OCCC)(OCCC)OCCC,-11.8%
9,NC(=O)NC1N=C([O][Al])NC1=O (centres undefined),22.5% [at 42.5 µM]
10,O=C(O)CNC(=O)c1ccccc1,4.16% [at 42.5 µM]
11,[O-][n+]1cccc(CO)c1,2.22% [at 42.5 µM]
12,CC(C)C1CCC(O)CC1 (centres undefined),0.603%
13,O=C1c2ccccc2C(=O)c2cc(O)ccc21,4.9%
14,CCCCOCCOC(=O)COc1cc(Cl)c(Cl)cc1Cl,-26.2%
15,CC(C)COC(=O)c1ccc(N)cc1,5.19% [at 42.5 µM]
16,COc1cc(C(=O)NCc2ccc(OCCN(C)C)cc2)cc(OC)c1OC,0.0851% [at 42.5 µM]
17,Cc1ccnc(NS(=O)(=O)c2ccc(N)cc2)n1,-1.49% [at 42.5 µM]
18,COC(=O)C1=C(C)NC(C)=C(C(=O)OC(C)C)C1c1cccc2nonc12 (centres undefined),-15.3% [at 42.5 µM]
19,Cc1coc2ccccc2c1=O,0.922% [at 42.5 µM]
20,O=C(c1ccccc1O)c1ccccc1O,0.119%
21,C=C(C)C(=O)OCCOCCOCCOCCOC(=O)C(=C)C,-20%
22,COc1cc(C)nc(-n2nc(C)cc2OC)n1,-2.9% [at 42.5 µM]
23,O=Cc1cccc(Br)c1,3.51%
24,CCOc1c(N2CCOCC2)cnn(C)c1=O,1.14% [at 42.5 µM]

# Test system: not listed separately
# Experiment: qHTS assay to identify small molecule agonists of the hypoxia (HIF-1) signaling pathway - cell viability counter screen (AID 1224844); also: nearly all actives have a fitted effect of over 50% in size
# Settings: HRE-bla ME-180 viability, CellTiter-Glo luminescence, 17 h; series mostly up to 76.8 µM; activity change, negative = cytotoxicity: at the top concentration
# In short: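 Viability counter screen: HRE-bla ME-180 cells plated 5 hrs before compound addition, treated 17 hrs at 37C and 5% CO2, then CellTiter-Glo added after the FRET reporter read; luminescence after 30 min.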
row,Structure (SMILES),"activity change, negative = cytotoxicity"
1,CC1(C)OC[C@@H](COC(=O)CCc2ccc(OC[C@@H](O)CNCCNC(=O)N3CCOCC3)cc2)O1,-5.64% [at 35.3 µM]
2,CN(C)CCN(C)CCN(C)C,7.3%
3,CN(C)C(=O)Oc1cccc([N+](C)(C)C)c1,4.49% [at 35.3 µM]
4,CCCOC(=O)CC,6.8%
5,CC1CCC(CO)CC1 (centres undefined),0.13%
6,CC(C)CC(C)(N)C#N (centres undefined),-0.327%
7,c1coc(CNc2ncnc3nc[nH]c23)c1,2.01%
8,C1CCC2(CCCCO2)OC1,1.99%
9,COCCOC[C@H](CC1(C(=O)NC2CCC(C(=O)O)CC2)CCCC1)C(=O)Oc1ccc2c(c1)CCC2 (some centres undefined),-19.9%
10,CCC1C(=O)OCC1Cc1cncn1C (centres undefined),7.52% [at 35.3 µM]
11,CN(C)CCCCCCN(C)C,0.199%
12,CCCn1cc[n+](C)c1C,-7.4%
13,CCCO[Si](OCCC)(OCCC)OCCC,11.4%
14,NC(=O)NC1N=C([O][Al])NC1=O (centres undefined),1.61% [at 35.3 µM]
15,COc1ccccc1OCC1CNC(=O)O1 (centres undefined),-0.205% [at 35.3 µM]
16,C[N+]1(C)[C@@H]2CC(OC(=O)[C@H](CO)c3ccccc3)C[C@H]1[C@@H]1O[C@@H]12 (some centres undefined),1.13% [at 35.3 µM]
17,O=C(O)CNC(=O)c1ccccc1,0.0069% [at 35.3 µM]
18,[O-][n+]1cccc(CO)c1,-0.961% [at 35.3 µM]
19,CC(C)C1CCC(O)CC1 (centres undefined),-15.4%

row,Structure (SMILES),"activity change, negative = cytotoxicity"
1,CCOC(=O)c1ccccc1,-0.614%
2,COc1cc2c(cc1OC)-c1cc3ccc(OC)c(OC)c3c[n+]1CC2,0.565%
3,O=C1c2ccccc2C(=O)c2cc(O)ccc21,-17.4%
4,CCOc1ccccc1OCC,1.02%
5,CCCCOCCOC(=O)COc1cc(Cl)c(Cl)cc1Cl,9.17%
6,CC(C)COC(=O)c1ccc(N)cc1,6.31% [at 35.3 µM]
7,COc1cc(C(=O)NCc2ccc(OCCN(C)C)cc2)cc(OC)c1OC,-0.536% [at 35.3 µM]
8,Cc1ccnc(NS(=O)(=O)c2ccc(N)cc2)n1,-0.833% [at 35.3 µM]
9,COC(=O)C1=C(C)NC(C)=C(C(=O)OC(C)C)C1c1cccc2nonc12 (centres undefined),-17.5% [at 35.3 µM]
10,NCCCC[C@H](N[C@@H](CCc1ccccc1)C(=O)O)C(=O)N1CCC[C@H]1C(=O)O,-4.02% [at 35.3 µM]
11,Cc1coc2ccccc2c1=O,-0.928% [at 35.3 µM]
12,CCCCCCCCCC[N+](C)(C)[O-],13.1%
13,O=C(c1ccccc1O)c1ccccc1O,0.152%
14,NC(=O)Cc1cccc2ccccc12,0.184%
15,C=C(C)C(=O)OCCOCCOCCOCCOC(=O)C(=C)C,12.6%
16,CC12CCC(C(=O)C1=O)C2(C)C (centres undefined),-7.05%
17,COc1cc(C)nc(-n2nc(C)cc2OC)n1,-0.0531% [at 35.3 µM]
18,CCCC[N+](C)(CCCC)CCCC,-24.3%
19,O=Cc1cccc(Br)c1,2.04%

# Test system: not listed separately
# Experiment: qHTS assay to identify small molecule agonists of H2AX (AID 1224845; active = well fitted activation curve with a large enough effect in the signal ratio in the repeat runs, not every such curve was filed as active; the % refers to the signal ratio)
# Settings: CHO-K1 phospho-H2AX Ser139 HTRF, 3 h; series mostly up to 154 µM; activation (H2AX phosphorylation): at the top concentration
# In short: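 Wild-type CHO-K1 cells plated overnight, then exposed 3 hr at 37C to compounds at 15 concentrations (0.76% DMSO). Lysed, then HTRF anti-pH2AX(S139)-cryptate/anti-H2AX-d2 detection after 24 hr at room temperature; emissions 665 and 620 nm.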
row,Structure (SMILES),activation (H2AX phosphorylation)
1,CC1(C)OC[C@@H](COC(=O)CCc2ccc(OC[C@@H](O)CNCCNC(=O)N3CCOCC3)cc2)O1,-0.172% [at 70.9 µM]
2,CN(C)CCN(C)CCN(C)C,-2.78%
3,CN(C)C(=O)Oc1cccc([N+](C)(C)C)c1,0.212% [at 70.9 µM]
4,CCCOC(=O)CC,-2.68%
5,CC1CCC(CO)CC1 (centres undefined),0.0481%
6,CC(C)CC(C)(N)C#N (centres undefined),-2.46%
7,c1coc(CNc2ncnc3nc[nH]c23)c1,-2.1%
8,C1CCC2(CCCCO2)OC1,-0.26%
9,CCC1C(=O)OCC1Cc1cncn1C (centres undefined),-4.09% [at 70.9 µM]
10,CN(C)CCCCCCN(C)C,0.0954%
11,CCCn1cc[n+](C)c1C,-0.54%
12,NC(=O)NC1N=C([O][Al])NC1=O (centres undefined),0.601% [at 70.9 µM]
13,COc1ccccc1OCC1CNC(=O)O1 (centres undefined),0.196% [at 70.9 µM]
14,C[N+]1(C)[C@@H]2CC(OC(=O)[C@H](CO)c3ccccc3)C[C@H]1[C@@H]1O[C@@H]12 (some centres undefined),-2.87% [at 70.9 µM]
15,CC(C)C1CCC(O)CC1 (centres undefined),-1.85%
16,CCCCOCCOC(=O)COc1cc(Cl)c(Cl)cc1Cl,2.62%
17,CC(C)COC(=O)c1ccc(N)cc1,-1.04% [at 70.9 µM]
18,COc1cc(C(=O)NCc2ccc(OCCN(C)C)cc2)cc(OC)c1OC,0.354% [at 70.9 µM]
19,Cc1ccnc(NS(=O)(=O)c2ccc(N)cc2)n1,-0.193% [at 70.9 µM]
20,Cc1coc2ccccc2c1=O,-3.1% [at 70.9 µM]
21,NC(=O)Cc1cccc2ccccc12,1.44%
22,CC12CCC(C(=O)C1=O)C2(C)C (centres undefined),1.5%
23,COc1cc(C)nc(-n2nc(C)cc2OC)n1,0.529% [at 70.9 µM]
24,CCOc1c(N2CCOCC2)cnn(C)c1=O,-2.14% [at 70.9 µM]

# From PubChem BioAssay (Tox21)
